Bioassay records (PubChem BioAssay)
HEK293 tox = HEK 293 cell cytotoxicity | HEK 293 viability, ATP luminescence (CellTiter-Glo), 48-72 h | AID 1345083 | actives 6.6% (n = 94,000) | Potency, µM (series often up to 115 µM), for inactives: at the highest dose activity change, negative = cytotoxicity, actives largely listed as inhibitors; further: on the % scale 0 is the no-effect control and ±100 the full control effect; nearly all actives have a fitted effect of over 60% in size
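Luminescence from cellular ATP, measured with CellTiter-Glo, indicates HEK 293 viability. Cells plated at 250 cells/well are treated with compound for 48 or 72 hr at 37 degree Celsius before reagent addition.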
NPR1 antag = blocks ANP-stimulated signaling of human Npr1 receptor. P16066. HEK293 hNpr1 GloSensor cGMP, ANP-stimulated luminescence. Potency, µM (highest dose often 46.3 µM), for the others: top-dose activity change, negative = inhibition, most hits filed as inhibitors. actives 1.6% (n = 76,000). AID 1347048; calls by dose curve; further: on the % scale 0 is the no-effect control and ±100 the full control effect; nearly all actives have a fitted effect of over 60% in size
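HEK293 cells stably expressing human Npr1 and cGMP GloSensor pGS-40F, loaded 2 h with 2% GloSensor reagent, given compound 30 min at room temperature. Luminescence read before and 20 min after 0.1 nM hNppA.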
NIH3T3 tox = kills NIH 3T3 cells; NIH 3T3 viability, CellTiter-Glo ATP luminescence, 48-72 h; Potency, µM (top dose mostly 96.7 µM), for the others: top-dose activity change, negative = cytotoxicity, hits mostly inhibitors; actives 4.3% (n = 94,000); AID 1345082; further: on the % scale 0 is the no-effect control and ±100 the full control effect; nearly all actives have a fitted effect of over 55% in size
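Cytotoxicity is measured as loss of cellular ATP: NIH 3T3 cells (400/well) are exposed to compound for 48 or 72 hr at 37 °C, then CellTiter-Glo luminescence is imaged after 10 min at room temperature.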
FLuc inh = blocks purified firefly luciferase enzyme activity | purified P. pyralis luciferase, luminescence, biochemical | P08659 | actives 2.5% (n = 76,000) | Potency, µM (doses to about 115 µM), usual class: inhibitors; further: on the % scale 0 is the no-effect control and ±100 the full control effect; nearly all actives have a fitted effect of over 65% in size
Target sequence (P08659 whole entry, looked up): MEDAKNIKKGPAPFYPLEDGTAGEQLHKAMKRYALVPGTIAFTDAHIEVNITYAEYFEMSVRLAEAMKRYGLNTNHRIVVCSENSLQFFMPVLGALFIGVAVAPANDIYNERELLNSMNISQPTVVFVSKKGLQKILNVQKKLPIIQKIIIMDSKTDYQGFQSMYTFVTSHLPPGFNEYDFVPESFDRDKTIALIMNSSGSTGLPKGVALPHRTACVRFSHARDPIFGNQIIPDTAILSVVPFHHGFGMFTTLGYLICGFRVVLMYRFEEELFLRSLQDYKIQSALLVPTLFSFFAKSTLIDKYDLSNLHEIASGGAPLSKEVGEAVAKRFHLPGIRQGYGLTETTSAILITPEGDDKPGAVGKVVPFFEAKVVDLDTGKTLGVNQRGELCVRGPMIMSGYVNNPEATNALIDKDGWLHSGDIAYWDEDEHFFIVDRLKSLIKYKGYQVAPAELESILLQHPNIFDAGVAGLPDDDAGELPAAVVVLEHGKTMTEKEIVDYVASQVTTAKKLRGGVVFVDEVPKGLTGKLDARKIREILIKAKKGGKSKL
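Inhibitors were tested against purified firefly luciferase in a biochemical, low-substrate format (both substrates at 10uM) and luminescence measured with a CCD imager.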
Npr1 antag conf = hNpr1 antagonism, confirmation assay | AID 1347044 | Potency, µM (top dose mostly 57.6 µM), without a hit: at the top dose activity change, negative = inhibition, actives largely listed as inhibitors | HEK293 hNpr1 cGMP GloSensor luminescence, ANP-stimulated | actives 76% (n = 1,400) | shares compounds with NPR1 antag; calls by dose curve; further: nearly all actives have a fitted effect of over 70% in size
NPR2 antag = antagonizes human Npr2, subtype selectivity check. shares compounds with NPR1 antag. HEK293 hNpr2 GloSensor cGMP luminescence, CNP-stimulated. Potency, µM (highest dose often 57.6 µM), for the others: at the highest dose activity change, negative = inhibition, actives largely listed as inhibitors. actives 67% (n = 1,400). AID 1347046; calls by dose curve; further: nearly all actives have a fitted effect of over 70% in size
FLuc inh counter = FLuc enzyme inhibition, Npr1 counter-screen; shares compounds with NPR1 antag; purified FLuc enzyme, luminescence, Km substrate; Potency, µM (titrated, usually from 57.6 µM), for the others: at the top dose activity change, negative = inhibition, hits mostly inhibitors; actives 0.7% (n = 1,400); further: series mostly up to about 58 µM; 0% is about no effect
GloSensor ctrl = reduces cGMP signal in GloSensor control cells; Potency, µM (titrated, usually from 57.6 µM), inactives show at the top dose activity change, negative = inhibition, usual class: inhibitors; HEK293 GloSensor cGMP, SNP-stimulated, luminescence; shares compounds with NPR1 antag; actives 69% (n = 1,400); calls by dose curve; further: on the % scale 0 is the no-effect control and ±100 the full control effect; nearly all actives have a fitted effect of over 70% in size
Numbers without * were called inactive; i = inactive; ? = inconclusive; . = no result shown; [ ] = dose if it differs, or a comment. Hits are enriched below; roughly 11% of the tested compounds scored in any of these assays. Unless noted, the call rests on the fitted dose curve; in most records, active means well fitted curve in the direction sought with a large enough effect; inconclusive means small, poorly fitted or top-dose-only effect, or another doubt; inactive means no such curve, though single readings can be large; an effect the other way counts as inactive or inconclusive. Potency means the concentration at half of the fitted maximal effect.

SMILES	HEK293 tox	NPR1 antag	NIH3T3 tox	FLuc inh	Npr1 antag conf	NPR2 antag	FLuc inh counter	GloSensor ctrl
CCN1CCCC2(CCN(C(=O)NCCc3ccccc3F)C2)C1=O (stereo not drawn)	-6%	-4%	-8%	i	.	.	.	.
O=C(CC1CCCCC1)N1CCC(n2cc(-c3nc(-c4ccccc4)no3)nn2)CC1	28µM*	11µM*	?	i	24µM*	22µM*	-2%	22µM*
COc1ccc(-c2nnc([C@H]3CCN(C(=O)c4ccc(F)cc4)C3)o2)cc1	-12%[172 µM]	1%[70.6 µM]	-21%[138 µM]	i	.	.	.	.
Cc1ccc(OCCC2CCN(C(=O)Cc3cccnc3)C2)cc1 (stereo not drawn)	?	?	-29%	i	?	?	-5%	?
CN(Cc1ccc2nsnc2c1)c1cc(C2CC(O)C2)ncn1 (stereo not drawn)	?	?	?	i	.	.	.	.
OCC1(CN2CCCC2)CCN(Cc2cc(F)cc(F)c2)CC1	-5%	7%	-30%	i	.	.	.	.
N#Cc1ccccc1CN1CCCC(C(=O)NCc2ccccc2)CCNC(=O)CC1 (stereo not drawn)	i	4µM*	-11%	i	14µM*	6.1µM*	3%	15%
O=C(c1n[nH]c(=O)c2ccccc12)N1CCC(c2nc(CCOCC3CC3)no2)C1 (stereo not drawn)	-4%	6%	i	i	.	.	.	.
COCCN1CCCN(C(=O)c2cccc(OC)c2)c2ccccc21	?	-3%	-25%	i	.	.	.	.
CN(C(=O)c1cnc2n[nH]c(-c3ccccc3)c2n1)c1ccccc1	?	16µM*	?	i	31µM*	31µM*	2%[86.2 µM]	20µM*
COCCN1C(=O)[C@@H]2C[C@@H](CN2Cc2ccc(OC(F)(F)F)cc2)Oc2ccccc21	?	10%	?	i	.	.	.	.
Cc1ccc(C(=O)N2CCC(F)(c3nc(-c4ccncc4)no3)CC2)s1	?	?	-24%	i	.	.	.	.
CC(=O)N1CCc2[nH]cnc2C12CCN(C(=O)Cn1nccc1C)CC2	-1%	5%	-1%	i	.	.	.	.
CC(=O)Nc1ccc(S(=O)(=O)N[C@H]2CO[C@H]3[C@@H]2OC[C@@H]3Nc2nccc(-c3cccc(F)c3)n2)cc1	16µM*	11µM*	?	i	14µM*	17µM*	1%	12µM*
COc1ccc(C(=O)Nc2ccc(-c3noc([C@@H]4CCCN4Cc4ccc(F)cc4)n3)cn2)cc1	?	11µM*	?	i	14µM*	17µM*	-22%	12µM*
Cc1nn2c(c1-c1ccccc1Oc1ccccc1)N(Cc1ccc(OCC(=O)O)cc1)CCC2	i	-4%	?	i	.	.	.	.
CCc1cc(N2CCOC(c3ccc4cc(OC)ccc4c3)C2)nc(C)n1 (stereo not drawn)	35µM*	11µM*	?	i	22µM*	22µM*	?	17µM*
COc1ccc(C2(C(=O)N3CCC(Cc4nc(-c5ccccc5)no4)CC3)CC2)cc1	?	7.9µM*	?	i	7.7µM*	9.7µM*	0%	9.7µM*
CC(=O)N1CCC(Cc2ccc(C(=O)NC3CCN(Cc4ccccc4)CC3)cc2)CC1	?	11µM*	?	i	24µM*	?	1%	24µM*
CC1=C[C@@H](CN2CCC(C(N)=O)CC2)[C@H](C(C)C)C[C@H]1Cc1nnc(-c2ccccc2F)o1	?	1%	?	i	.	.	.	.
O=C(c1ccccc1)N1CCNc2cnc(Nc3cccc(F)c3)nc2C1	?	13µM*	?	i	13µM*	18µM*	-15%[86.2 µM]	16µM*
CC1CCCN(C(=O)Cc2cccn2-c2ccc(F)cc2)C1 (stereo not drawn)	?	-3%	-8%	i	.	.	.	.
COc1ccc(Cl)cc1-c1ccc2c(n1)CN(CCOc1ccccc1)C(=O)CO2	100µM*	22µM*	?	i	35µM*	35µM*	1%[86.2 µM]	31µM*
COc1ccc(CN2Cc3cc(NC(=O)c4ccc(F)cc4)ccc3OC(C)C2=O)c(OC)c1 (stereo not drawn)	?	-8%	-18%	i	.	.	.	.
CC(=O)N1CCN(c2nc3c(s2)CC(C(=O)Nc2cccc(C(C)(C)C)c2)CC3)CC1 (stereo not drawn)	?	18µM*	?	i	12µM*	15µM*	27%	11µM*
SMILES	HEK293 tox	NPR1 antag	NIH3T3 tox	FLuc inh	Npr1 antag conf	NPR2 antag	FLuc inh counter	GloSensor ctrl
COc1ccc(CNC(=O)CC[C@H]2CNC(=O)[C@@H]3[C@@H](CCN3Cc3nc4ccccc4n3C)N2C)cc1	?	-2%	?	i	.	.	.	.
CCOc1cc(=O)n2c(c1C(=O)Nc1ccc(F)cc1C)CCCCC2	0%	5%	i	i	.	.	.	.
CCOC(=O)c1ccc(NC(=O)Cn2c(N(C)Cc3ccccc3)nc(C)cc2=O)cc1	40µM*	14µM*	?	i	22µM*	22µM*	1%	22µM*
O=C(O)c1ccc(-c2ccc(OC(F)(F)F)cc2)cc1	i	.	i	.	.	.	.	.
COc1cccc(CCC(=O)N2CCC(Cc3nc(-c4ccc(F)cc4)no3)CC2)c1	?	11µM*	?	i	14µM*	17µM*	3%	11µM*
COc1cccc(CNC(=O)Cn2cccc2-c2nc(-c3ccc4c(c3)OCO4)no2)c1	2%	7%	4%	i	.	.	.	.
CN(Cc1noc(C2CCCC2)n1)c1cc(C2CC(O)C2)ncn1 (stereo not drawn)	-44%	?	?	i	22µM*	?	1%	22µM*
COc1ccc(-c2cc(C[C@@H]3C[C@H](NCc4ccncc4)C3(C)C)no2)cc1	?	22µM*	?	i	20µM*	28µM*	-2%[86.2 µM]	20µM*
O=C(c1cocn1)N1CCNc2cnc(Nc3cccc(C(F)(F)F)c3)nc2C1	71µM*	32µM*	?	i	35µM*	35µM*	-1%[86.2 µM]	31µM*
CN1C[C@@H](NC(=O)c2ccc3c(c2)OCO3)C[C@H]1c1nc(-c2ccc(Cl)cc2)no1	50µM*	35µM*	79µM*	i	28µM*	31µM*	-28%[86.2 µM]	25µM*
O=C(c1ccc(F)cc1)N1CCC(Cc2nc(-c3ccccc3)no2)CC1	?	5µM*	?	i	4.8µM*	6.1µM*	0%	5.4µM*
